Experiment [1] in a line: qHTS assay to identify small molecule antagonists of the estrogen receptor alpha (ER-alpha) signaling pathway using the BG1 cell line in the presence of 0.1 nM 17-beta-estradiol - cell viability counter screen (AID 1259241). Also: nearly all actives have a fitted effect of over 40% in size. The essentials: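 Live-cell protease activity (CellTiter-Fluor fluorescence, 30 min) was read in the same wells after VM7Luc4E2 cells had been exposed to compounds with 0.1 nM 17beta-estradiol for 22 hr at 37C.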
In general terms: Quantitative high-throughput screening tests each substance at several concentrations.

Experiment [2] in a line: qHTS assay to identify small molecule antagonists of the androgen receptor (AR) signaling pathway using the MDA cell line in the presence of 0.5 nM R1881 - cell viability counter screen (AID 1259242). Also: nearly all actives have a fitted effect of over 45% in size. The essentials:
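MDA-kb2 cells (MMTV-luciferase, AR/GR responsive) were treated with compounds plus 0.5 nM R1881 (final) for 16 hr at 37C, 0% CO2. Viability was then read in the same wells as live-cell protease fluorescence (CellTiter-Fluor, 30 min).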

Experiment [3] can be described thus: qHTS assay to identify small molecule phospholipidosis (PLD) inducers (AID 1259344; active = well fitted curve in the direction sought with a large enough effect; an effect the other way counts as inactive or inconclusive). The essentials:
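Quantitative HTS in HepG2: compound plus LipidTOX Red dye for 24 h, paraformaldehyde fixation with Hoechst 33342, widefield high-content imaging; amiodarone as positive and DMSO as negative control.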

Experiment [4] is described as follows: qHTS assay to identify small molecule HDAC inhibitors (AID 1259364). Also: nearly all actives have a fitted effect of over 45% in size. Also: potency is read from the fitted curve at half-maximal effect. As to activity change, negative = inhibition: top concentration of the series differs between compounds. An outline of the steps:
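Wild-type HCT-116 cells, plated overnight at 37 C, exposed to compounds 2 hr at 37 C; luminogenic HDAC-Glo substrate then added 30 min at room temperature. Luminescence reports relative endogenous class I/II HDAC activity.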

A short description of experiment [5]: qHTS assay to identify small molecule HDAC inhibitors - cell viability counter screen (AID 1259365). Also: series mostly up to about 92 µM; nearly all actives have a fitted effect of over 50% in size. An outline of the steps: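 HCT-116 (wild type), 1,500 cells/well, overnight 37C/5% CO2; compound in DMSO 2hr; CellTiter-Glo 30min RT; luminescence read.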
Experiment [6] is described as follows: qHTS assay to identify small molecule agonists of the sonic hedgehog signaling (Shh) pathway - cell viability counter screen (AID 1259366). Also: nearly all actives have a fitted effect of over 50% in size. An outline of the steps: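 CellTiter-Fluor fluorescence read-out, 1 hr at 37C, added after 23hr compound exposure. Cells: 3T3 Gli1-Luc, an NIH/3T3 clone with stably integrated Gli1-Luc reporter, plated 4hr before compound.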

Experiment [7] is described as follows: qHTS assay to identify small molecule antagonists of the sonic hedgehog signaling (Shh) pathway - cell viability counter screen (AID 1259367). Also: nearly all actives have a fitted effect of over 55% in size. An outline of the steps: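 Seed 3T3 Gli1-Luc cells at 2,000 per well; incubate 4 hr; add compound in DMSO, then conditioned medium; incubate at 37C with 5% CO2; add CellTiter-Fluor after 23 hr; read fluorescence 1 hr later.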

Experiment [8] can be described thus: qHTS assay to identify small molecule agonists of the sonic hedgehog signaling (Shh) pathway (AID 1259368; calls by dose curve;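 also: NIH/3T3-derived 3T3Gli1-Luc cells carrying a stable Gli1-driven firefly luciferase reporter; series mostly up to about 92 µM; nearly all actives have a fitted effect of over 15% in size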). The essentials:
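NIH/3T3-derived 3T3Gli1-Luc cells with stably integrated Gli1-driven firefly luciferase, 2,000 cells/well, compounds added after 4 hr. Incubated 24 hr at 37C, 5% CO2; luminescence read after 30 min with luciferase reagent at room temperature.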

In experiment [9] the target is Estrogen receptor (Homo sapiens) (UniProt P03372). In words: qHTS assay to identify small molecule antagonists of the estrogen receptor alpha (ER-alpha) signaling pathway using the BG1 cell line in the presence of 0.1 nM 17-beta-estradiol (AID 1259244). Also: nearly all actives have a fitted effect of over 50% in size. The essentials: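 VM7Luc4E2 cells (endogenous full-length ER-alpha, 4×ERE-luciferase), kept 5 days in phenol red-free, charcoal-stripped FBS medium; 4,000 cells/well. Compounds added with 0.1 nM (final) 17beta-estradiol, 22 hr at 37C; luminescence read with ONE-Glo after 30 min.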
Chain of Estrogen receptor (Homo sapiens) (P03372 whole entry, looked up): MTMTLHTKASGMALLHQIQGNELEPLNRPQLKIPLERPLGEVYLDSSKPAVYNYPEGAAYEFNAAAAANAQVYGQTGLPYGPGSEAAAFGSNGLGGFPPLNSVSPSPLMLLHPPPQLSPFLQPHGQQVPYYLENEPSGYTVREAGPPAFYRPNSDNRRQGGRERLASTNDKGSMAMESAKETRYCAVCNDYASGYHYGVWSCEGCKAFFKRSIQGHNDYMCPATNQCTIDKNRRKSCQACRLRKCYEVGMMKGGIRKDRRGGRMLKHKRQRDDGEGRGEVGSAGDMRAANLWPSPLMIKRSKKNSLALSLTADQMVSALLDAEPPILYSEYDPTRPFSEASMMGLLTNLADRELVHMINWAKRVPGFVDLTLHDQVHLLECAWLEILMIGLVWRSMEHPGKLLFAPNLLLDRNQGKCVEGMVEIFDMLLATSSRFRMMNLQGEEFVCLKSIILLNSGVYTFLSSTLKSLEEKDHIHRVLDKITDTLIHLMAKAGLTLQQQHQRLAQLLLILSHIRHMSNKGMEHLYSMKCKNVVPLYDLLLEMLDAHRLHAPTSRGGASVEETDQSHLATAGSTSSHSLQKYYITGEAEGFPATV

Unmarked numbers belong to inactive results. Inconclusive results are not listed. Active and inactive are the calls of the source. Unless noted, calls follow the shape of the dose curve; as a rule, active = well fitted curve in the direction sought with a large enough effect in the repeat runs; inconclusive = weak or mixed curves; inactive = no such curve, though single readings can be large; an effect the other way counts as inactive or inconclusive.
% is scaled to controls: 0 for no effect and ±100 for the full control effect.

With `O=C(O)CN(CCN(CC(=O)O)CC(=O)O)CC(=O)O`, the activity change, negative = cytotoxicity in [1] is -6% [at 3.27 µM]; in experiment [5] it was 0.173% [at 3.27 µM]. Also, the viability change, negative = cytotoxic was 4.5% [at 3.26 µM] in experiment [2], 3.2% [at 3.27 µM] in experiment [6] and -2.72% [at 3.27 µM] in experiment [7]. The Potency entry in [3] was “inactive”. In addition, the activity change, negative = inhibition in experiment [4] was 2.84% [at 3.27 µM]. Further, the activity change in experiment [8] is 0.474% [at 3.27 µM, active compounds read high].
Turning to `CN1CCCCC1CCN1c2ccccc2Sc2ccc(S(C)=O)cc21` (centres undefined), the Potency result in experiment [1], in [2], in experiment [3], in experiment [4], in experiment [5] and in [8] was “inactive” each time.
`c1ccc(C(O[C@@H]2CCCN(CCc3ccc4c(c3)OCO4)C2)c2ccccc2)cc1`: the Potency result in experiment [1], in experiment [2], in experiment [4], in experiment [5], in experiment [6] and in experiment [7] was “inactive” each time. For the same compound, the Potency entry in experiment [8] is “inactive”.
For `CCCCOC(=O)CO`, the Potency result in experiment [1], in [2], in [4], in experiment [5], in experiment [6] and in experiment [7] was “inactive” throughout. In addition, in experiment [8], the Potency result is “inactive”.
In the case of `CC1=CCC(=C(C)C)CC1`, the Potency entry in [1], in experiment [2], in experiment [4], in experiment [5], in experiment [6] and in experiment [7] was “inactive” in each case. The Potency result in [8] was “inactive”.
Consider `CCO[C@@H]1O[C@H](C(COCc2ccccc2)OCc2ccccc2)[C@H](OCc2ccccc2)[C@H]1O` (some centres undefined), for which the Potency result in experiment [1], in [2], in [3], in [4], in experiment [5] and in experiment [6] was “inactive” each time. Further, the Potency result in experiment [7] and in experiment [8] was “inactive” in each case.
As for `Cc1cc(C(C#N)c2ccc(Cl)cc2)c(Cl)cc1NC(=O)c1cc(I)cc(I)c1O` (centres undefined), the Potency entry in experiment [1], in [2], in experiment [3], in experiment [5], in experiment [6] and in [7] was “inactive” each time. In addition, the Potency result in [8] is “inactive”.
For the compound `CCN(CCN)c1cccc(C)c1`, the Potency result in [1], in experiment [2], in [4], in experiment [5], in [6] and in [7] was “inactive” throughout. Moreover, the Potency result in experiment [8] is “inactive”.
On to `O=[N+]([O-])c1ccc(F)c(Cl)c1`, for which the Potency result in [1], in experiment [2], in experiment [4], in experiment [5], in experiment [6] and in experiment [7] was “inactive” throughout. Further, in [8], the Potency result was “inactive”.
Take `COC(=O)C1=C(C)NC(C)=C(C(=O)OCCN2CCN(C(c3ccccc3)c3ccccc3)CC2)C1c1cccc([N+](=O)[O-])c1` (centres undefined): the Potency result in [1], in experiment [2], in experiment [3], in [5], in [6] and in experiment [7] was “inactive” each time. Further, in experiment [8], the Potency entry was “inactive”.
As to `CCCCC/C=C\C/C=C\CCCCCCCC(=O)O`, the Potency result in [1], in experiment [2], in experiment [3], in experiment [4], in [5] and in experiment [6] was “inactive” throughout. Also, the Potency result in [7] and in [8] was “inactive” throughout.
As for `CN(C)Cc1cc(C(C)(C)C)c(O)c(C(C)(C)C)c1`, the Potency result in experiment [1], in experiment [2], in experiment [4], in [5], in [6] and in experiment [7] was “inactive” in each case. Further, in experiment [8], the Potency entry was “inactive”.
Regarding `CC(=O)CC(=O)Nc1ccc(S(=O)(=O)O)cc1`, the Potency entry in experiment [1], in experiment [2], in experiment [4], in experiment [5], in experiment [6] and in experiment [7] was “inactive” throughout. In addition, the Potency entry in [8] is “inactive”.
As for `CCCCCCCCCCCC(=O)OCC(C)OC(=O)CCCCC(=O)O` (centres undefined), the Potency entry in [1], in experiment [2], in experiment [9], in [5], in experiment [6] and in experiment [7] was “inactive” in each case. Moreover, in [8], the Potency result was “inactive”.
With `Cc1c(C)c2c(c(C)c1O)CC[C@@](C)(CCC[C@H](C)CCC[C@H](C)CCCC(C)C)O2`, the Potency result in [1], in [2], in [3], in experiment [4], in experiment [5] and in experiment [6] was “inactive” each time. Also, the Potency entry in experiment [7] and in experiment [8] was “inactive” throughout.
Turning to `CC1(C)CCC[C@]2(C)[C@H]3CCO[C@]3(C)CC[C@@H]12`, the Potency entry in experiment [1], in experiment [2], in [4], in [5], in experiment [6] and in [7] was “inactive” each time. Further, the Potency result in experiment [8] was “inactive”.
As for `O=c1oc2cc(O)ccc2c2oc3cc(O)ccc3c12`, the Potency entry in experiment [1], in experiment [2] and in experiment [7] was “inactive” each time. Besides, in experiment [4], the Potency was 9.29 µM (active).
With `CCCCOC(=O)CC`, the Potency entry in [1], in experiment [2], in experiment [4], in experiment [5], in experiment [6] and in [7] was “inactive” throughout. In addition, the Potency result in experiment [8] was “inactive”.
As for `CC1=Nc2ccccc2C1(C)C`, the Potency result in experiment [1], in experiment [2], in [4], in experiment [5], in experiment [7] and in experiment [8] was “inactive” in each case.
Consider `Cc1cc(C(C)(C)C)c(O)c(C)c1Cn1c(=O)n(Cc2c(C)cc(C(C)(C)C)c(O)c2C)c(=O)n(Cc2c(C)cc(C(C)(C)C)c(O)c2C)c1=O`, for which the Potency entry in [1], in [2], in [5], in experiment [6], in experiment [7] and in experiment [8] was “inactive” each time.
Regarding `CCCCC(CC)COC(=O)CCCCC(=O)OCc1ccccc1` (centres undefined), the Potency entry in [1], in experiment [2], in experiment [4], in experiment [5], in experiment [7] and in experiment [8] was “inactive” throughout.

The values are drawn from PubChem BioAssay (Tox21).
